# Data published in ChEMBL document CHEMBL3988442, “University of Dundee, Small-Polar-MMV Screening Library” (2021).
# In all, about 48,000 compounds went through this assay and about 13,000 (27%) showed an effect of 50% or more. The list shows a part of the results.
# Test system: Wolbachia pipientis
# Assay: Anti-Wolbachia Cell-Based Screen
# Format: functional
# Parameters: scale not given: in the data most compounds retested in dose-response had high values
# Settings: 5 µM
row,SMILES,Percent Effect
1,Cc1nn(Cc2ccc(C(=O)NCCCN3CCCC3=O)o2)c(C)c1Br,118.7%
2,CCOc1ccccc1C(=O)N1CCCC(c2nccn2CCOC)C1 (centres undefined),-0.2171%
3,O=C(O)C(F)(F)F.O=C1NCC[C@]12CN(CC1CCOCC1)C[C@H]2c1ccccc1,108.1%
4,Clc1cccnc1N1CCC(C2CCN(Cc3cccnc3)CC2)C1 (centres undefined),-0.1569%
5,CCC(CC)NC(=O)c1ccc2nnc(C3CCN(C(C)=O)C3)n2c1 (centres undefined),-17.88%
6,CC(C)NC(=O)CC1COC2(CCN(Cc3ccsc3)CC2)C1.O=C(O)C(F)(F)F (centres undefined),89.57%
7,NC(=O)N1Cc2nccn2CC(Cn2ncccc2=O)C1 (centres undefined),106.3%
8,CN1C(=O)COc2ccc(C(=O)Cn3cnc4ccsc4c3=O)cc21,115.3%
9,CC(NS(C)(=O)=O)C(=O)N(C)Cc1cnn(-c2ccc(F)cc2)c1 (centres undefined),-5.663%
10,CCc1nnc(CN(C)C[C@@H]2CCCN3CCCC[C@H]23)o1,-11.52%
11,CCn1cncc1Cn1cccc(C(F)(F)F)c1=O,2.585%
12,NC(=O)CCC1CCCN(c2ccnc3cc(F)ccc23)C1 (centres undefined),94.8%
13,O=C(CCNC(=O)c1ccoc1)Nc1ccc(F)cc1F,-4.684%
14,CC(C)n1ccnc1C1CCCN(c2ccnc3ccccc23)C1 (centres undefined),-21.91%
15,CCOC(=O)N1CCC(NC(=O)Nc2cccnc2OCC)CC1,102.8%
16,COCc1nn(CC2CC2)c2c1CN(C(=O)c1ccno1)CC2,1.769%
17,COCCN1CCC2(CC1)CC1(CCN(S(C)(=O)=O)CC1)N(C)C2=O.O=C(O)C(F)(F)F,-9.423%
18,COC(=O)CNC(=O)CSCc1nc(O)c2c(C)c(C)sc2n1,7.048%
19,CS(=O)(=O)N1CCC[C@]2(C[C@@H](Oc3ncccc3F)CO2)C1.O=C(O)C(F)(F)F,-13.76%
20,COc1cc(N2C[C@@H]3COC[C@@H](Cc4nc(C)no4)[C@@H]3C2)ncn1,118.7%
21,O=C(O)C[C@@H]1CCN(C(=O)C2CCCC2)C[C@@H]1CCN1CCCCC1,3.998%
22,Cc1ccc(-c2cc(C(=O)NCCCc3csc(N)n3)[nH]n2)o1,17.13%
23,Cn1nc(CN2CCCC2)c2c1CN(C(=O)c1ccncc1F)CC2,-1.138%
24,CC(C(=O)NC1(C#N)CCCCC1)N1CCc2c(ncn2C2CC2)C1 (centres undefined),2.173%

row,SMILES,Percent Effect
1,CN(C)C1CCN(c2cc(-c3ccccc3)nc3ccnn23)C1 (centres undefined),-6.733%
2,CN(Cc1noc2c1CCCC2)C(=O)Cn1cnc2ccccc2c1=O,0.7727%
3,COC(=O)c1cc(NC2CCN(CC(F)(F)F)C2=O)ccc1C (centres undefined),1.107%
4,Cc1nccn1CCC1CCCCN1C(=O)c1ccc2[nH]nnc2c1 (centres undefined),-0.5329%
5,COc1ccc(CN2CCCC3(CC2)CNC(=O)O3)cc1OC (centres undefined),1.159%
6,CN(C(=O)c1ccc[nH]1)C1CC(=O)N(Cc2ccccc2)C1=O (centres undefined),-8.622%
7,C[C@@H](NC(=O)c1cccn1C)c1c(-c2ccc(Cl)cc2)noc1C(=O)O,1.666%
8,Cc1ccc(C(=O)Nc2ccc(N3CCCC3)cn2)cc1F,-12.84%
9,COC1CN(C(=O)NCC(N)=O)CCC(=O)N(C)c2ccccc21 (centres undefined),111.8%
10,CCCS(=O)(=O)N1CCC2(CC1)CCn1c(-c3cnn(C)c3)cnc12.O=C(O)C(F)(F)F,-1.785%
11,O=C(C1CC1)N1C[C@H]2CCCN(S(=O)(=O)c3ccc4c(c3)CCC4)[C@H]2C1,109.7%
12,CN(C)Cc1ccnc(C2CN(CCCc3ccccc3)CCO2)n1 (centres undefined),114%
13,Cc1[nH]c2c(C)ccc(C)c2c1CC(=O)NCCCNc1cccnc1,-12.73%
14,CCC(CN1CCN(C)CC1)NC(=O)C1(c2cccc(F)c2)CC1.O=C(O)CC(O)(CC(=O)O)C(=O)O (centres undefined),126%
15,CC(C)(CNC(=O)C1CCCCN1S(C)(=O)=O)N1CCOCC1 (centres undefined),1.375%
16,Cc1c(Cl)cccc1S(=O)(=O)NCC(O)c1cccn1C (centres undefined),9.208%
17,COCCn1ccnc1C1CCCN(c2ncnc3c2CCC3)C1 (centres undefined),-0.4091%
18,Cn1cc(C(=O)N2CCO[C@@H]3CN(C4CCC4)C[C@@H]3C2)cn1,99.44%
19,Cc1nc(CN2C[C@@H]3CN(C(=O)c4cnccn4)C[C@@H]3C2=O)cs1,9.269%
20,CCn1nc(C)c(CN(CCCOC)Cc2ccccn2)c1C.O=C(O)CC(O)(CC(=O)O)C(=O)O,71.01%
21,COCCc1noc(C2CCN(S(=O)(=O)c3cccs3)CC2)n1,-5.417%
22,Cc1nc(CNc2nc(-c3ccco3)nc3c2CCNCC3)n[nH]1,7.543%
23,NC(=O)NCC1CCCCN1C(=O)c1cccc(C(F)(F)F)c1 (centres undefined),3.602%
24,CCC(Nc1nccc(C2CCCC2)n1)c1ccncc1 (centres undefined),-45.04%

row,SMILES,Percent Effect
1,CN(Cc1nc(C2CC2)no1)C1CCCN(c2cccnn2)C1 (centres undefined),-5.639%
2,OCC1(CC2CC2)CCCN(Cc2ccc(C(F)(F)F)nc2)C1 (centres undefined),-8.11%
3,CC(=O)Nc1c(C)noc1/C=C\c1ccc(C)c(S(=O)(=O)NC2CC2)c1,113.9%
4,CC(C)CN1C[C@@H]2C(=O)N(C)C3(CCN(C(=O)C(C)C)CC3)[C@@H]2C1.O=C(O)C(F)(F)F,15.99%
5,Cc1ccc([C@]2(O)CC[C@H]3CN(Cc4cccc(F)c4F)C[C@H]32)nc1.O=C(O)CC(O)(CC(=O)O)C(=O)O,118%
6,CCNC(=O)C1CCCN(C(=O)Nc2cc(C#N)ccc2OCC)C1 (centres undefined),2.708%
7,Cc1ccc2nc(C)c(C)c(C(=O)NCCCn3ccnn3)c2c1,-15.24%
8,CS(=O)(=O)NC[C@]12COC[C@H]1CN(C(=O)C1CC(F)(F)C1)C2,112.2%
9,Cc1ccc(CN2CCNC(=O)C2CC(=O)N2CCSCC2)o1 (centres undefined),-50.4%
10,Cn1c2c(c(=O)n1C)CN(C(=O)c1ccncc1F)CCC2,104.3%
11,Cc1cc(C)c(CNC(=O)C2CCCN(c3cnccn3)C2)c(=O)[nH]1 (centres undefined),0.7586%
12,O=C(CCc1ccccn1)N1CCN(C(=O)CC2CCCCC2)CC1,-0.7864%
13,O=C1CC(NS(=O)(=O)c2ccc3ccccc3c2)CN1 (centres undefined),96.97%
14,CC(C)NC(=O)c1noc2c1CN(Cc1cnn(C)c1)CC2,212.5%
15,CC(C)c1noc(CCCC(=O)N2CCN(C)CC2c2ccccc2)n1 (centres undefined),5.23%
16,N#Cc1cccc(S(=O)(=O)N2CC(CC(=O)O)c3ccccc32)c1 (centres undefined),-2.78%
17,Cc1cccc(OC2CCN(C(=O)CNC(=O)N(C)C)CC2)c1,0.03491%
18,Cc1noc(C)c1C(=O)N1CCCC1(C)C(=O)NC1CCCC1 (centres undefined),82.14%
19,COc1c(CNC2(c3noc(C)n3)CCC2)c(C(C)C)nn1C.Cl,-8.281%
20,O=C(O)C(F)(F)F.O=C(c1ccccc1F)N1CCCn2c(CN3CCCCC3)nnc2C1,18.71%
21,CC(C)(CCS(C)(=O)=O)CNc1ccc2ccc(F)cc2n1,0.04358%
22,CCc1nc2n(n1)CC(NCc1noc(-c3ccc(C)cc3)n1)CC2 (centres undefined),89.35%
23,CCC(C)(O)CNc1ccc(S(=O)(=O)C(F)F)cc1 (centres undefined),-17.2%
24,NC(=O)C1CCN(CCCNC(=O)Nc2nncs2)CC1,106.6%

row,SMILES,Percent Effect
1,CNC(=O)[C@@H]1COC[C@H]2CN(C(=O)c3cccc(OC)c3)C[C@H]21,4.207%
2,O=C1CCCN1CCN1CC[C@@]2(O)CCN(c3ncccn3)C[C@H]2C1,-11.72%
3,Cc1ccc(CCNc2ncc(C)c(-c3ccnn3C)n2)s1,-9.646%
4,CC(C)c1cc(NCC2(CO)CCC2)ncn1,-3.782%
5,COc1ccccc1-n1cc(CN2CCN(C)[C@@H]3CS(=O)(=O)C[C@@H]32)cn1,-2.085%
6,Cc1nc(C(=O)N2CCC(c3nccn3Cc3ccncc3)CC2)cs1,-0.8492%
7,Cc1cn[nH]c1C1CCCCN1C(=O)CCN1CCCCCC1 (centres undefined),-3.23%
8,Cc1cnn(CC2CCCN2C(=O)c2csc(C3CC3)n2)c1 (centres undefined),86.35%
9,CC(C)CN1CC(O)CN(C(=O)c2cccc(C(F)(F)F)c2)CC1=O (centres undefined),93.47%
10,CCOCC1CN(Cc2cnn(C)c2)Cc2ncn(CC3CC3)c21 (centres undefined),-8.097%
11,CC(C)Cc1noc(CN2CCN(C(=O)c3cccc(F)c3)CC2)n1,1.261%
12,CC(C)(C)CC(NC(=O)c1nc(=O)[nH][nH]1)c1ccc(F)cc1 (centres undefined),-5.789%
13,Cc1ncc2c(n1)CN(CC(=O)Nc1ccncc1)CC2,3.82%
14,O=C(NCc1cc(N2CCOCC2)ncn1)c1cccc(CO)n1,-9.818%
15,CNC(=O)c1sc(C(NC(=O)c2ccccc2)C2CC2)nc1C (centres undefined),1.807%
16,COc1ccc(CNC(=O)N2CCOCC2C2CC2)cc1C (centres undefined),12.32%
17,CS(=O)(=O)N1CCO[C@@H]2CN(C(=O)C3CC(F)(F)C3)C[C@@H]2C1,99.59%
18,Cc1nn(C)c2ncnc(N(C)CC3CCN(CC(C)C)C3)c12 (centres undefined),-20.38%
19,NC(=O)c1cnc(NC2CC2)nc1CCNC(=O)CC1CCCC1,144.1%
20,COc1ccc(-n2nc(C)c(C(C)=O)c2C)cc1C(N)=O,0.6017%
21,Cc1n[nH]c(CCC(=O)N2CCOC(Cc3ccc(F)cc3)C2)c1C (centres undefined),14.83%
22,CCS(=O)(=O)N1CCCn2c(nc(CN3CCCC3)cc2=O)C1,124.6%
